Several values for one entry are separate records, joined by “and”; a condition that tells them apart may be missing. Equal entries are not always repeated. Hit rate of the full screen: of about 5,500 compounds, about 2,000 (36%) were called active. Another 18% or so got no clear call; they are omitted. No stated cut-off is given here; in the data, active means normalized growth mostly below about 0.91 (no sharp cut-off); inconclusive means no clear call, values can overlap the other calls; inactive means mostly above about 0.92. The list shows a part of the results.
Assay: chemical genetic growth profiling, strain panel (AID 1159580);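 further: tested at 20 µM; growth read once vehicle control cultures reached saturation at 30 °C; 1 = growth at the plate median or of vehicle wells; lower values mean less growth of the strain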
Settings: S. cerevisiae deletion strains, growth OD

Measured: normalized growth

COc1cc(-c2coc3cc(O[C@@H]4O[C@H](CO)[C@@H](O)[C@H](O)[C@H]4O)c(OC)c(O)c3c2=O)cc(O)c1OC
inactive: locus YAL021C, strain ccr4, hits give low values 1.01 | locus YAL026C, strain drs2, hits give low values 1.01 | locus YAL030W, strain snc1, hits give low values 0.988 | locus YBL061C, strain skt5, hits give low values 0.997 | locus YBR009C, strain hhf1, hits give low values 0.986 | locus YBR021W, strain FUR4, hits give low values 1.02 | locus YBR023C, strain chs3, hits give low values 0.989 | locus YBR171W, strain sec66, hits give low values 0.99 | locus YBR229C, strain ROT2, hits give low values 0.994 | locus YBR231C, strain swc5, hits give low values 0.983 | locus YBR279W, strain paf1, hits give low values 1 | locus YCL011C, strain gbp2, hits give low values 0.999 | locus YCL016C, strain dcc1, hits give low values 0.996 | locus YCL029C, strain bik1, hits give low values 1.01 | locus YCL061C, strain MRC1, hits give low values 0.994 | locus YCL069W, strain vba3, hits give low values 1.01 | locus YCR088W, strain abp1, hits give low values 0.997 | locus YDL005C, strain med2, hits give low values 0.98 | locus YDL035C, strain GPR1, hits give low values 1.04 | locus YDL040C, strain nat1, hits give low values 0.994 | locus YDL074C, strain BRE1, hits give low values 1.08 | locus YDL101C, strain DUN1, hits give low values 0.987 | locus YDL185W, strain tfp1, hits give low values 0.997 | locus YDL192W, strain arf1, hits give low values 1.02 | locus YDR001C, strain nth1, hits give low values 1.01 | locus YDR069C, strain doa4, hits give low values 0.986 | locus YDR101C, strain arx1, hits give low values 1.03 | locus YDR137W, strain rgp1, hits give low values 1.02 | locus YDR150W, strain NUM1, hits give low values 1.02 | locus YDR159W, strain sac3, hits give low values 0.973 | locus YDR162C, strain NBP2, hits give low values 1.03 | locus YDR195W, strain ref2 0.939 | locus YDR297W, strain sur2, hits give low values 1.01 | locus YDR318W, strain mcm21, hits give low values 1.02 | locus YDR334W, strain swr1, hits give low values 0.997 | locus YDR335W, strain msn5, hits give low values 1 | locus YDR388W, hits give low values 1 | locus YDR392W, strain spt3, hits give low values 0.874 | locus YDR502C, strain sam2, hits give low values 1 | locus YEL003W, strain gim4, hits give low values 0.982 | locus YEL037C, strain rad23, hits give low values 1.01 | locus YEL061C, strain CIN8 (second series), hits give low values 1 | locus YEL061C, strain CIN8, hits give low values 1 | locus YER015W, strain faa2, hits give low values 1 | locus YER016W, strain bim1, hits give low values 0.996 | locus YER110C, hits give low values 0.996 | locus YER111C, strain swi4, hits give low values 1 | locus YER155C, strain BEM2 (second series), hits give low values 0.928 | locus YER155C, strain BEM2, hits give low values 0.991 | locus YER167W, strain BCK2, hits give low values 0.993 | locus YFR010W, strain ubp6, hits give low values 0.999 | locus YGL078C, strain dbp3, hits give low values 0.988 | locus YGL086W, strain mad1, hits give low values 1 | locus YGL167C, strain pmr1, hits give low values 0.996 | locus YGL173C, strain kem1, hits give low values 1 | locus YGL227W, strain vid30, hits give low values 0.995 | locus YGL240W, strain doc1, hits give low values 0.961 | locus YGL248W, strain PDE1, hits give low values 0.982 | locus YGL253W, strain hxk2, hits give low values 1.02 | locus YGR135W, strain pre9, hits give low values 0.97 | locus YGR252W, strain gcn5, hits give low values 0.997 | locus YHR013C, strain ard1, hits give low values 0.979 | locus YHR027C, strain rpn1, hits give low values 0.995 | locus YHR030C, strain SLT2, hits give low values 1.01 | locus YHR079C, strain IRE1 (second series), hits give low values 1 | locus YHR079C, strain IRE1, hits give low values 1.01 | locus YHR094C, strain hxt1, hits give low values 0.993 | locus YHR129C, strain ARP1, hits give low values 0.999 | locus YHR142W, strain chs7, hits give low values 1.02 | locus YHR200W, strain rpn10, hits give low values 1 | locus YIL066C, strain RNR3, hits give low values 1 | locus YIL073C, strain SPO22, hits give low values 1.05 | locus YIL125W, strain kgd1, hits give low values 0.997 | locus YIR030C, strain dcg1, hits give low values 0.994 | locus YJL092W, strain hpr5, hits give low values 1 | locus YJL095W, strain BCK1 (second series), hits give low values 1 | locus YJL095W, strain BCK1, hits give low values 1.02 and 1.01 | locus YJL115W, strain asf1, hits give low values 0.993 | locus YJL129C, strain trk1, hits give low values 1 | locus YJL134W, strain LCB3, hits give low values 0.992 | locus YJL154C, strain vps35, hits give low values 0.997 | locus YJL164C, strain tpk1, hits give low values 1 | locus YJL166W, strain qcr8, hits give low values 0.991 | locus YJL168C, strain set2, hits give low values 0.995 | locus YJL187C, strain SWE1 (second series), hits give low values 0.991 | locus YJR043C, strain POL32, hits give low values 1.05

Reference: PubChem BioAssay AID1159580 (chemical genetic matrix, 2015)
